From PubChem BioAssay
Rows were chosen to be rich in hits. Some 3.9% of all compounds tested hit in one or more screens of this group.
GDH-TPI counter-1: GDH-TPI coupled enzyme inhibition counter-screen | GDH-TPI coupled enzyme counterscreen, NADH absorbance | 360,000 compounds, 1.2% hits | inhibition, % at 4.8 µM | AID 588335; in the data active = inhibition above about 30%
PrPC TRFRET: reduces human prion protein on the cell surface; cell surface PrPC, TR-FRET read-out; inhibition, % at 13.8 µM; 370,000 compounds, 0.43% hits; in the data active = inhibition above about 24%
3CLpro inhibitor: SARS-CoV 3CLpro protease inhibition | P0C6X7 | recombinant SARS-CoV 3CLpro, quenched FRET peptide cleavage | inhibition, % at 6 µM | 290,000 compounds, 0.14% hits; in the data active = inhibition above about 12%
Vc quorum ag: quorum light induction in luxS cqsA deficient V. cholerae | V. cholerae BH1578 lux reporter, luminescence, 6 h | AID 588436 | activation, % at 18.7 µM | 350,000 compounds, 0.16% hits; in the data active = activation mostly above about 9.7%, no sharp cut-off
Mtb FBA inh: Mtb fructose-bisphosphate aldolase inhibition; P9WQA3; inhibition, % at 1 µM; AID 588726; purified M. tuberculosis FBA, fluorescence read-out; 360,000 compounds, 2.3% hits
Target sequence (P9WQA3 whole entry, looked up): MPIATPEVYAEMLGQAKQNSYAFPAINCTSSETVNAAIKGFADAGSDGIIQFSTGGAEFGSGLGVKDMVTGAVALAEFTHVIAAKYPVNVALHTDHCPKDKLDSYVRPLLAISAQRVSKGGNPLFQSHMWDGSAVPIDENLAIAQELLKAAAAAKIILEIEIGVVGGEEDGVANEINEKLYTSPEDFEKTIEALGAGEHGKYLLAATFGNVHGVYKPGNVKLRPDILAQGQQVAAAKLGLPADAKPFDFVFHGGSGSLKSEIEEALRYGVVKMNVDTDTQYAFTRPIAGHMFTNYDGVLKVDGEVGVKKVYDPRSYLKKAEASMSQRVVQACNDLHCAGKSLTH
Mtb FBA inh conf: Mtb FBA inhibition, confirmed; 5,600 compounds, 78% hits; purified M. tuberculosis FBA, fluorescence read-out; shares compounds with Mtb FBA inh; inhibition, % at 1 µM
GDH-TPI counter-2: inhibits GDH-TPI coupling enzymes, flagging Mtb FBA hits; AID 652141; shares compounds with Mtb FBA inh; GDH-TPI coupled enzyme counterscreen, fluorescence; 5,600 compounds, 81% hits; inhibition, % at 1 µM; in the data active = inhibition above about 10%
Large screens that a line does not name were inactive (follow-up assays come after a bar, where shown). Rule as the data show it, unless noted: active = inhibition above about 27%; inactive = the rest.

O=C(CSc1nc2ccccc2o1)N/N=C/c1ccccc1	none
CCN(CCCNC(=O)c1cc2c(-c3cccc(OC)c3)nn(C)c2s1)Cc1ccccc1	Mtb FBA inh 53 | Mtb FBA inh conf 39 | GDH-TPI counter-2 43
CS(=O)(=O)N(CCC#N)Cc1ccc(/C=C2\C(=O)Nc3ccccc32)o1	none
CCC(CO)NC(=O)C1C=C2c3cccc4[nH]cc(c34)CC2N(C)C1 (centres undefined)	Mtb FBA inh 83 | Mtb FBA inh conf active | GDH-TPI counter-2 active
COc1ccc(C(=O)/C=C/Nc2ccc([N+](=O)[O-])cc2C)cc1OC	Mtb FBA inh 88 | Mtb FBA inh conf 83 | GDH-TPI counter-2 75
CC(C)c1cc(NCCN2CCOCC2)n2c(nc3ccccc32)c1C#N	none (no result: 3CLpro inhibitor)
CC(=O)N1c2ccc(S(=O)(=O)NCCC(=O)Nc3ccc(C)c(Cl)c3)cc2CC1C (centres undefined)	none
Cc1c(C(=O)N/N=C/c2cccnc2)nnn1-c1nonc1N	none
COc1ccccc1C#Cc1cnc2c(c1)C(=O)N([C@H](C)CO)C[C@@H](C)[C@@H](CN(C)C(=O)c1ccc3c(c1)OCO3)O2	none (no result: 3CLpro inhibitor)
CN1CC(=O)N/C1=N\C(=O)Nc1ccc2c(c1)N(C)C(=O)CS2	none
COC(=O)CSc1nnc([C@H](Cc2ccccc2)NC(=O)OC(C)(C)C)o1	Mtb FBA inh 44 | Mtb FBA inh conf 67 | GDH-TPI counter-2 64
O=C(O)Cn1c(-c2ccccn2)nc2ccccc21	Mtb FBA inh 56 | Mtb FBA inh conf inactive | GDH-TPI counter-2 inactive
CN(C)S(=O)(=O)c1cccc(NC(=O)COC(=O)c2ccc3ccccc3n2)c1	none (no result: 3CLpro inhibitor)
CCC1=NN2C(=N)/C(=C\c3cccn3-c3ccc(C)cc3C)C(=O)N=C2S1	none
COc1cc(OC)cc(-c2oc3cccnc3c2C#CCCO)c1	Mtb FBA inh 42 | Mtb FBA inh conf inactive | GDH-TPI counter-2 inactive
CCN1C[C@]2(COC(=O)c3ccccc3N)CC[C@H](OC)C34[C@@H]5C[C@H]6[C@H](OC)[C@@H]5[C@](O)(C[C@@H]6OC)[C@@](O)([C@H]13)[C@@H](OC)[C@@H]42	Mtb FBA inh 43 | Mtb FBA inh conf 59 | GDH-TPI counter-2 39
O=C(O)c1cccnc1SCc1cn2cc(Br)ccc2n1	none
COc1cccc(CNC(=O)c2cc3c(cc2Cl)N2CCCCCC2=NS3(=O)=O)c1	none (no result: 3CLpro inhibitor)
N#Cc1c(-c2ccccc2)cc(C2CC2)nc1N	none
O=C(NCc1ccc(F)cc1)c1ccc(CS(=O)(=O)Cc2ccccc2F)o1	Mtb FBA inh 55 | Mtb FBA inh conf 95 | GDH-TPI counter-2 83
COC(=O)C1=CN(CC2CCCO2)C=C(C(=O)OC)C1c1ccsc1 (centres undefined)	Mtb FBA inh 82.7 | Mtb FBA inh conf inactive | GDH-TPI counter-2 inactive
O=S1(=O)CC(O)C(N=Nc2c(O)n(Cc3ccccc3)c3ccccc23)C1 (centres undefined)	none
O=C(NN=Cc1ccc(O)cc1O)c1ccccc1NS(=O)(=O)c1cccs1	Mtb FBA inh 41 (no result: 3CLpro inhibitor) | Mtb FBA inh conf inactive | GDH-TPI counter-2 inactive
CC(=O)N1c2ccccc2NC2=C(C(=O)CCC2)C1c1cccnc1 (centres undefined)	none
CCOC(=O)[C@]12CCCC=C1N(Cc1ccc3c(c1)OCO3)C(=O)[C@H](CC(=O)N1CCCCC1)C2	none (no result: GDH-TPI counter-1, 3CLpro inhibitor, Vc quorum ag, Mtb FBA inh)
CCCCNC(=O)C[C@@H]1C(=O)N(CCc2ccc(Cl)cc2)/C2=C/CCCCC[C@@]21C(=O)OCC	none (no result: GDH-TPI counter-1, 3CLpro inhibitor, Vc quorum ag, Mtb FBA inh)
COCCCn1c(C(=O)NCCN2CCOCC2)cc2c(=O)n3cccc(C)c3nc21	Mtb FBA inh 78 | Mtb FBA inh conf active | GDH-TPI counter-2 161
Cc1ccc(NC(=O)c2ccccc2F)nc1	Mtb FBA inh 33 | Mtb FBA inh conf 96 | GDH-TPI counter-2 78
C/C(=N\Nc1ccccn1)c1ccc(S(=O)(=O)NCc2ccco2)cc1	none
COC(=O)C1CCN(C(=O)COC(=O)c2oc3ccc(OC)cc3c2C)CC1	Mtb FBA inh 51 | Mtb FBA inh conf 108 | GDH-TPI counter-2 103
O=C(Cc1cccs1)Nc1ccc(-c2nnc(-c3ccco3)o2)cc1	Mtb FBA inh 49 | Mtb FBA inh conf 83 | GDH-TPI counter-2 67
Cc1cc([N+](=O)[O-])ccc1NC(=O)c1csc(C)c1C	none
CC12CCC(C(=O)N(NC(=O)c3cc(Cl)ccc3O)C1=O)C2(C)C (centres undefined)	Mtb FBA inh 44 | Mtb FBA inh conf inactive | GDH-TPI counter-2 inactive
COc1cccc(NC(=O)NNC(=O)CCc2ccc(O)c(O)c2)c1	none
COC(=O)c1ccc(OCC(=O)c2ccc(O)cc2O)cc1	none
CCc1cc2c(=O)c(-c3cscn3)coc2c(CN(C)C)c1O	Mtb FBA inh 41 | Mtb FBA inh conf 161 | GDH-TPI counter-2 125
O=C(NC1CCSc2ccccc21)c1ccc(F)c(S(=O)(=O)N2CCOCC2)c1 (centres undefined)	none
CCOC(=O)C1=CN(C(C)C)CCC1=O	none (no result: 3CLpro inhibitor)
Cc1c(OCC(=O)NC2CC(C)(C)NC(C)(C)C2)ccc2c3c(c(=O)oc12)CCC3	Mtb FBA inh 32 | Mtb FBA inh conf 43 | GDH-TPI counter-2 35
Cc1ccn(CC(=O)N2CCCC(N3CCN(c4cccc(C(F)(F)F)c4)CC3)C2)n1 (centres undefined)	none (no result: 3CLpro inhibitor)
CCNC(=O)Nc1cc(OC)c(OC)cc1C(=O)O	Mtb FBA inh 45 | Mtb FBA inh conf 89 | GDH-TPI counter-2 78
CC(C)Oc1cccc(-c2cc(C(=O)NC(=S)N(C)c3ccccc3C(=O)O)c3ccccc3n2)c1	Mtb FBA inh 42 | Mtb FBA inh conf inactive | GDH-TPI counter-2 inactive
Cc1ccc(CCNC(=O)c2coc3nc4ccccc4nc23)cc1	Mtb FBA inh 58 | Mtb FBA inh conf 99 | GDH-TPI counter-2 72
CCc1ccc(C(C(=O)NC2CCCC2)N(C(=O)/C=C/C(=O)Nc2cc(C)on2)c2ccccc2C)cc1 (centres undefined)	none
O=C(NC(=S)Nc1ccc2oc(=O)ccc2c1)c1cccc(Cl)c1	none
COc1ccc(C2Nc3ccccc3C(=O)N2Cc2ccccc2)cc1 (centres undefined)	Mtb FBA inh 39 | Mtb FBA inh conf 167 | GDH-TPI counter-2 135
CN1c2ccsc2C(O)=C(C(=S)Nc2ccccc2)S1(=O)=O	none
CCCS(=O)(=O)NC(=O)C1(C)CCCN(C(=O)Cc2ccc3ccccc3c2)C1 (centres undefined)	none (no result: 3CLpro inhibitor)
CC(C)C1C(=O)N(Cc2cn(CC3CCCCC3)nn2)CCS(=O)(=O)N1Cc1ccc(-c2cccc(CO)c2)cc1 (centres undefined)	none (no result: 3CLpro inhibitor)
CCC(O)CNc1nc(SC)nc2sc3c(c12)CCN(C)C3 (centres undefined)	Mtb FBA inh 84 | Mtb FBA inh conf inactive | GDH-TPI counter-2 inactive
CC(C)c1c(C(=O)N/N=C/c2cccs2)nnn1-c1nonc1N	none
O=c1cc(-c2ccccc2)oc2ccc(Cl)cc12	none (no result: 3CLpro inhibitor)
Cc1ccc(-c2cc(-c3ccccc3)nc(Cl)n2)cc1	none
O=c1cc(Nc2ccc3c(c2)OCCO3)[nH]c(=O)n1-c1ccc(Cl)cc1	Mtb FBA inh 33 | Mtb FBA inh conf 78 | GDH-TPI counter-2 69
COc1ccc(OC)c(/C=C/C(=O)N(C)CC(=O)Nc2cc(C)ccc2C)c1	Mtb FBA inh 28.7 | Mtb FBA inh conf 34.0 | GDH-TPI counter-2 28.8
C=C1C(=O)O[C@@H]2[C@H]1[C@@H](OC(=O)/C(C)=C/C)C/C(C)=C\C(=O)/C=C(\C)[C@@H]2O	none (no result: 3CLpro inhibitor)
